Rows were chosen to be rich in hits. Some 7.9% of all compounds tested hit in one or more screens of this group.
MCF10A rerep – A quantitative high throughput screen for small molecules that induce DNA re-replication in MCF 10a normal breast cells | MCF 10A DNA re-replication, Hoechst nuclear intensity, 48 h | Potency, µM (series often up to 46.1 µM), for the others: top-dose activity, positive = re-replication, hits mostly activators | 350,000 compounds, 2.9% hits | AID 624296, 2012; note: % of control where 0% means no effect; nearly all actives have a fitted effect of over 50% in size
KB-V1 cytotox – qHTS assay for MDR1-selective chemotherapeutics: Primary screen using the drug-selected MDR subline cells KB-V1; 400,000 compounds, 3.4% hits; Potency, µM (doses to about 46.1 µM), actives largely listed as cytotoxic; AID 1347076, 2019; KB-V1 MDR cells viability, CellTiter-Glo, 72 h; note: % is set by controls: 0 for no effect and ±100 for the full control effect; nearly all actives have a fitted effect of over 60% in size
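Luminescent ATP read-out (CellTiter-Glo, 10 min) measures survival of drug-selected KB-V1 MDR cells after 72 h, 37 degrees C compound exposure. Medium: phenol-red-free DMEM, 10% FBS. Values from fitted concentration-response curves.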
SW480 rereplic – A quantitative high throughput screen for small molecules that induce DNA re-replication in SW480 colon adenocarcinoma cells; 340,000 compounds, 1.8% hits; Potency, µM (top dose mostly 46.1 µM), for the others: at the top dose re-replication activation, actives largely listed as activators; SW480 DNA re-replication, Hoechst DNA content imaging, 48 h; note: % of control where 0% means no effect; nearly all actives have a fitted effect of over 55% in size
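Readout is total intensity of Hoechst-stained nuclei, excited at 405 nm and collected at 500-530 nm. Compound treatment lasted 48 hr at 37 C in 5% CO2 before staining.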
KB-3-1 tox – qHTS assay for MDR1-selective chemotherapeutics: Primary screen using the parental adenocarcinoma cell KB-3-1; KB-3-1 viability, CellTiter-Glo ATP luminescence, 72 h; Potency, µM (series often up to 46.1 µM), most hits filed as cytotoxic; 400,000 compounds, 1.4% hits; note: % is set by controls: 0 for no effect and ±100 for the full control effect; nearly all actives have a fitted effect of over 60% in size
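Screening of KB-3-1 cells (DMEM, 10% FBS, phenol-red free) ran from lowest to highest compound concentration; after 72 h at 37 °C viability was read luminescently and curves fitted.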
HT1080NT lethal – qHTS for induction of synthetic lethality in tumor cells producing 2HG: qHTS for the HT-1080-NT fibrosarcoma cell line; HT-1080-NT fibrosarcoma viability, CellTiter-Glo ATP luminescence, 48 h; Potency, µM (series often up to 46.1 µM), without a hit: at the top dose activity, negative = less viability, most hits filed as cytotoxic; 360,000 compounds, 1.6% hits; AID 686970, 2013;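 note: NT is the 2HG producing partner of a matched IDH1 knockdown line; 0% = DMSO-treated cells and -100% = media-only wells without cells; nearly all actives have a fitted effect of over 55% in size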
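HT-1080-NT; 750 cells/well; 5% FBS RPMI; 48 h compound, 37 degrees C; CellTiter-Glo luminescence; curve fitting and curve-class assignment.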
HT1080 IDH1KD tx – qHTS for induction of synthetic lethality in tumor cells producing 2HG: qHTS for the HT-1080-IDH1KD cell line | 360,000 compounds, 2% hits | AID 686971, 2013 | Potency, µM (titrated, usually from 46.1 µM), without a hit: at the highest dose activity, negative = toxicity, most hits filed as cytotoxic | HT-1080 IDH1 knockdown viability, ATP luminescence, 48 h;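 note: 0% = DMSO wells and -100% = cell-free medium wells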
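Assay cells: HT-1080 with IDH1 knockdown, 750 per well, RPMI/5% FBS. Exposure: 48 h at 37 °C following 2 h pre-incubation. Read: CellTiter-Glo luminescence; fitted concentration-response, curve class assigned.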
* marks the source's active call; other numbers are inactive results; i = inactive; ? = inconclusive; . = no result shown; [ ] = dose if it differs, or a comment. Calls come from the whole dose curve; as a rule, active = well fitted curve in the direction sought with a large enough effect; inconclusive = small, poorly fitted or top-dose-only effect, or another doubt; inactive = no such curve, though single readings can be large; an effect the other way counts as inactive or inconclusive. Potency is the fitted concentration of half-maximal effect.

SMILES	MCF10A rerep	KB-V1 cytotox	SW480 rereplic	KB-3-1 tox	HT1080NT lethal	HT1080 IDH1KD tx
COc1cccc(-c2nc(-c3ccccc3)c3ccc(Cl)cc3n2)c1	.	i	.	i	12%	9%
CC(=O)Nc1ccc(S(=O)(=O)NC2CCSc3ccccc32)cc1 (configuration not stated)	18%	i	?	?	-4%	-7%
Cc1ccc(CNC(=O)C2CCC(CNc3nc(=S)[nH]c4ccccc34)CC2)cc1 (configuration not stated)	23µM*	i	14%	?	-3%	-5%
CCOc1ccc(S(=O)(=O)N2CCC(C(=O)OC(C)C(=O)N(C)C3CCCCC3)CC2)cc1 (configuration not stated)	-14%	?	2%	?	0%	1%
N#CCSc1nnc(COc2cccc3ccccc23)n1-c1cccc(Cl)c1	?	?	1%	i	?	?
COc1ccc(Nc2nc(-c3sc(C)nc3C)cs2)c(OC)c1	?	?	21µM*	7.3µM*	?	16µM*
O=C(NCc1ccc(F)c(F)c1)C1Cc2c(-c3ccc4c(c3)OCO4)ccnc2O1 (configuration not stated)	.	4.1µM*	.	8.2µM*	?	?
COC(=O)c1c(C)oc2ccc(N(C(=O)c3ccncc3)S(=O)(=O)c3ccccc3)cc12	26%	i	-3%	?	-29%	-28%
CN(C)[C@H]1N(C(=O)c2ccc(Br)cc2)N=C2c3ccccc3S(=O)(=O)N21	3%	8.2µM*	-3%	i	-1%	4%
CC(C)(C)c1ccc(-n2ncc3c2CCCC3NC(=O)CN2CCCC2=O)cc1 (configuration not stated)	8%	8.2µM*	-2%	?	?	1%
O=C(CCl)Nc1ccccc1Sc1ccc(Cl)cc1	15µM*	?	15µM*	?	?	?
Cc1nc(Sc2nnnn2C)c2c3c(sc2n1)CCC3	1.5µM*	6.5µM*	5.8µM*	3.3µM*	3.3µM*	5.2µM*
O=C(COC(=O)c1ccc(Br)o1)NCC1CCCCC1	-2%	i	-1%	i	-5%	-2%
Cc1cc(-c2nc3cc(F)ccc3s2)ccc1N	10µM*	18µM*	18µM*	?	-10%	-32%
O=[N+]([O-])c1ccc2[nH]c3nc4ccccc4nc3c2c1	10%	i	9%	i	-14%	?
O=C(CNc1ccc2ccccc2c1)N/N=C/c1cc2ccccc2nc1Cl	18µM*	i	-2%	i	-2%	3%
COc1ccccc1Oc1cc(F)nc(N)n1	-6%	i	-28%	i	6%	8%
O=C(NCc1cccnc1)c1cccc(NS(=O)(=O)c2ccc(Br)cc2)c1	0.65µM*	i	9.2µM*	5.8µM*	4.6µM*	3.3µM*
Cc1ccc(C(=O)N/N=C/c2ccc(-c3ccc(Br)cc3[N+](=O)[O-])o2)o1	5.8µM*	i	-3%	i	-1%	?
COc1ccc(-n2c(C)c(C(C)=O)c3cc(OC(=O)c4ccc(C)cc4)ccc32)cc1	.	i	.	i	.	.
O=C(CSc1nc2ccccc2c(=O)n1CC1CCCCC1)N1CCOCC1	26%	i	0%	i	-5%	-7%
CC(C)CCNC(=O)Nc1ccc2c(c1)N(C)C(=O)CS2	1%	21µM*	1%	i	-5%	-13%
Cc1cccc(N(CC(=O)NC(C)c2ccccc2)S(=O)(=O)c2ccccc2)c1C (configuration not stated)	.	?	.	18µM*	.	.
COc1ccc(NC(=O)/C(Cl)=C(/Cl)S(=O)(=O)Cc2ccccc2)cn1	?	?	?	?	5.8µM*	5.2µM*
CC(C)=C1C2CCC1C(C(=O)Nc1sc(C)c(-c3ccc(C(C)C)cc3)c1C(N)=O)C2C(=O)O (configuration not stated)	33%	2.1µM*	?	?	?	16µM*
SMILES	MCF10A rerep	KB-V1 cytotox	SW480 rereplic	KB-3-1 tox	HT1080NT lethal	HT1080 IDH1KD tx
O=C(c1ccccc1F)N1CCN(Cc2cccc(Cl)c2)CC1	0%	21µM*	0%	i	-3%	5%
O=C(Nc1ccccc1F)C1CCCN(S(=O)(=O)c2ccccc2)C1 (configuration not stated)	?	?	?	i	1%	-16%
Fc1ccc(CNCc2ccc3c(c2)OCO3)cc1	4%	i	2%[9.22 µM]	i	-6%	-16%
CCOC(=O)c1csc(NC(=O)c2cc(OC)c(OC)c(OC)c2)n1	?	?	0.23µM*	i	-14%	-20%
C=CCn1c(SCc2nc3ccccc3[nH]2)nnc1-c1ccc(OC)cc1	22%	4.6µM*	-8%	i	7%	0%
CC(O)CNc1ncnc2cc(-c3ccc(F)cc3)sc12 (configuration not stated)	13µM*	?	?	i	-20%	-2%
COc1ccc(NC(=O)C2CCCN(S(=O)(=O)c3c(C)n[nH]c3C)C2)cc1OC (configuration not stated)	2.1µM*	i	-4%	i	0%	-2%
Cc1cccc(Nc2nnc(SCC(=O)Nc3ccccc3[N+](=O)[O-])s2)c1	7%	21µM*	2%	i	-11%	-16%
Cc1nc([N+](=O)[O-])c(Sc2nc3ccccc3[nH]2)n1Cc1ccccc1	?	i	?	i	12%	6%
C=CCn1c(Cc2cccc3ccccc23)n[nH]c1=S	-1%	18µM*	?	i	-10%	-4%
COc1cc(CN2CCC(C(=O)N3CCCC(C)C3)CC2)cc(OC)c1O (configuration not stated)	18%	i	-3%	i	-2%	1%
COc1ccc(Nc2nnc(-c3ccc(N4CCOCC4)c([N+](=O)[O-])c3)c3ccccc23)cc1	8%	16µM*	-7%	i	7%	13%
O=C(Nc1cccnc1)c1ccc(Br)s1	2%	?	19%	i	?	10µM*
CN(C)Cc1csc(NC(=O)Nc2ccccc2-c2ccccc2)n1	.	i	.	i	?	?
CC(C)c1ccc(NC(=O)C(c2ccccc2)N2CC(=O)Nc3ccccc32)cc1 (configuration not stated)	?	i	5%	?	-9%	-7%
CCN(CC)CCNC(Cc1ccccc1)c1cccc(OC)c1 (configuration not stated)	?	23µM*	?	i	-9%	-6%
O=C(NCCO)c1ccc2nc(-c3ccco3)c(-c3ccco3)nc2c1	-5%	i	-1%	i	-19%	-16%

Source: PubChem BioAssay
